Data published in PubChem BioAssay AID1063 (University of Pittsburgh Molecular Library Screening Center, 2008).
In all, about 200,000 compounds went through this assay and about 18,000 (9%) were called active. The sample as a whole holds a higher share of actives than the screen did. Unmarked numbers belong to inactive results. Rule as the data show it: active = inhibition above about 50%; inactive = the rest.

assay: Leishmania major promastigote growth inhibition, primary screen (AID 1063); details: Leishmania major promastigotes, resazurin fluorescence viability; at 10 µM; hits give high values;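 also: promastigotes grown with compound for 44 hours at 28 °C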

SMILES	inhibition
Cc1cc(C)cc(C(=O)N2CCN=C2SCc2ccc([N+](=O)[O-])cc2)c1	20.5%
CN(C)C(=O)c1nc2ccc(Cl)cn2c1CN1CCN(c2ncccn2)CC1	7.72%
COc1ccccc1N1CCN(c2ccc([N+](=O)[O-])nc2)CC1	-10.8%
Cc1cccc(C)c1N1CCN(S(=O)(=O)N2CCCCC2)CC1	15.9%
COc1ccc([N+](=O)[O-])cc1NC(=O)COC(=O)/C=C/c1ccco1	-8.41%
O=C(c1ccc2ccccc2n1)N1CCN(c2ccccc2Cl)CC1	-3.63%
COc1ccc(N2C(=O)CC(Nc3ccc(F)cc3)C2=O)c([N+](=O)[O-])c1 (stereo not given)	-0.61%
COc1ccccc1NC(=O)C1=C(C)NC(=O)NC1c1ccc(C)s1 (stereo not given)	5.44%
OCCNCCOc1ccc(Cl)c(Cl)c1	78.9% (active)
COCC(C)NCc1cc(Br)ccc1OC (stereo not given)	-1.49%
Cc1noc(C)c1CSCC(=O)Nc1nc2ccc(Oc3ccccc3)cc2s1	2.23%
S=c1[nH]nc(/C=C/c2ccccc2)o1	-11.6%
CCN1CCN(C(=O)c2ccccc2N(C)S(=O)(=O)c2ccc(C)cc2)CC1	-0.79%
Nc1c(C(=O)NCc2ccccc2)nnn1Cc1cccc(Cl)c1	-2.28%
CC1Cc2ccccc2N1S(=O)(=O)c1c(N)n(C)c(=O)n(C)c1=O (stereo not given)	99.8% (active)
O=C(CN1CCCC1)N1CCN(c2ccccc2)CC1	-4.42%
Cc1cc2cc3c(cc2nc1SCC(=O)Nc1c(C)cccc1C)CCC3	78.9% (active)
COc1cccc(-n2c(SCC(=O)NC3CCCCC3)nc3n[nH]c(C)c3c2=N)c1	20.6%
O=C(CSCC(=O)Nc1cccc([N+](=O)[O-])c1)Nc1ccccc1	4.18%
Cc1ccc(S(=O)(=O)NNC(=O)Nc2cccc3ccccc23)cc1	34.5%

SMILES	inhibition
OC1CSc2nc3ccccc3n2C1 (stereo not given)	0.82%
CCNC(=O)CSc1nc(-c2ccccc2)cs1	3.19%
COC(=O)C1=C(C)N(C)C(=O)NC1c1ccc([N+](=O)[O-])o1 (stereo not given)	15.2%
COCC(C)NC(=O)c1ccc(Cl)c(Cl)c1 (stereo not given)	-3.5%
CCCCCCCCn1c2c(c(=N)c3c1CCC3)CCCC2	101% (active)
O=C1c2cccc3c([N+](=O)[O-])ccc(c23)C(=O)N1CC1CCCO1 (stereo not given)	101% (active)
CCOC(=O)c1cc2c(=O)[nH]c(C(Cl)(Cl)Cl)nc2o1	-8.22%
COCCn1c(-c2ccc(OC)c(OC)c2)nc2ccccc21	11.3%
O=C(C1CCN(S(=O)(=O)c2cccs2)CC1)N1CCCCCC1	-2.87%
COc1ccc(NC(=O)CN(Cc2ccccc2)S(C)(=O)=O)cc1OC	-6.14%
COC(=O)c1ccc(C2C(Oc3ccccc3C)C(=O)N2CCc2ccc(OC)c(OC)c2)cc1 (stereo not given)	5.32%
OC1CCCN(c2ncnc3c2nnn3Cc2c(F)cccc2Cl)C1 (stereo not given)	-5.48%
Cc1[nH]c2c(C(=O)N3CCCC(CCC(=O)NCc4ccccc4F)C3)cccc2c1C (stereo not given)	3.43%
COc1ccc(/C=N/NC(=O)CNC(=O)c2ccc(S(=O)(=O)N3CCCC3)cc2)c(OC)c1	28.7%
COc1ccc(C2C(C#N)=C(N)N(c3ncn[nH]3)C3=C2C(=O)CCC3)cc1 (stereo not given)	-5.04%
COc1ccc(Oc2c(Cl)cnn(-c3ccccc3)c2=O)cc1	59.1% (active)
Cc1ccc(S(=O)(=O)CC(=O)Nc2c(C)n(C)n(-c3ccccc3)c2=O)cc1	2.54%
C=CCOc1ccc(Cl)cc1CNCCCN1CCOCC1	69.1% (active)
CCOc1ccc(NC(=O)NNC(=O)c2ccc(Cl)cc2Cl)cc1	-5.16%
Cc1ccc(NC(=O)CNCc2ccccn2)cc1S(=O)(=O)N(C)C	6.73%

SMILES	inhibition
CN(C)c1ccc(C=C2C(=O)OC3(CCCC3)OC2=O)cc1	-3.55%
COc1ccccc1NC(=O)CSc1nnc(C)n1CC1CCCO1 (stereo not given)	-2.8%
COc1ccc(OC)c(NC(=O)CCN2CCC(C)CC2)c1	1.65%
O=C(CC(=O)N/N=C\c1ccc(F)cc1)NCCc1ccccc1	-0.64%
COC(=O)c1ccc(Cc2ccccc2)o1	-4.65%
Brc1ccc(C2CC(c3ccccc3)=Nc3ccccc3N2)cc1 (stereo not given)	27.2%
COc1ccc(-c2nnc(SC(=O)N3c4ccccc4Sc4ccccc43)o2)cc1	84.1% (active)
COC(=O)CCNC(=O)c1ccc2[nH]c(C)c(C)c2c1	-6.37%
COCCNc1nc(-n2nc(C)cc2C)nc2sc3c(c12)CCCC3	64% (active)
Cc1ccc(CN(N=Nc2nonc2N)c2nonc2N)c(C)c1	88.8% (active)
CC(C)c1csc(CN2CCC(CO)(Cc3ccccc3)CC2)n1	14.2%
CCOC(=O)C1=C(CNC2CCCCC2)NC(=O)NC1c1cc(C)ccc1C (stereo not given)	47.4%
O=C(C[n+]1ccccc1)N/N=C/c1ccc(O)cc1	-6.86%
Cc1cc(C)cc(NC(=O)COC(=O)c2cc(C)oc2C)c1	-1.77%
Cc1cc(/C=C(/C#N)C(=O)Nc2ccc(Cl)cc2)c(C)n1-c1cccnc1	56.9% (active)
O=C(Nc1ccncc1)c1ccccc1[N+](=O)[O-]	11.9%
Cc1cc(C)n(CCNCc2c(C(=O)N3C[C@@H](C)O[C@@H](C)C3)nc3ccc(Cl)cn23)n1	-6.81%
Cc1nc(N=C(N)N)nc2c(C)cccc12	99.5% (active)
COc1cc(OC)c(C(=O)Nc2ccc(N(C)C)cc2)cc1OC	3.39%
Cc1nn(-c2ccccc2)c(C)c1/C=N/NC(=O)CSc1nc2ccccc2c(=O)n1-c1ccccc1	14.7%
